Bioassay records as filed in PubChem BioAssay.
Shown are actives, neighbours in structure and some others; about 3.9% of the full set was active somewhere.
MITF TRPM1 HTS: MITF TRPM1 promoter activation in melanoma cells; SK-MEL-5 TRPM1-promoter luciferase, 24 h; % of positive control, neutral wells = 0; activation, % at 12.5 µM; actives 0.75% (n = 300,000); AID 588334;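 active = mean activation of at least 80% with every replicate also reaching 80%; inconclusive = mean reaches 80% but some replicate falls short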
Wnt bcat act: activators of Wnt/beta-catenin signaling | Wnt/beta-catenin reporter cell assay, activator, plate reader | activation, % at 9.35 µM | actives 1.2% (n = 300,000) | AID 743398; in the data active = activation above about 30%, passing the limit was not always enough; inconclusive = no clear call, values can overlap the other calls
HSF1 inh: HSF1 inhibition | NIH3T3-HGL HSE-luciferase, MG132-induced, luminescence 8 h; hits give low values | activity change, negative = inhibition, % at 7.5 µM (by protocol) | actives 0.77% (n = 300,000) | AID 2098;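 active = more than half of replicate wells show activity change below -50%, luminescence cut by over half; inconclusive = some wells, but at most half, below -50%; inactive = no replicate well below -50%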;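 also: luciferase reports HSF-1 transcriptional activity via heat shock element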
HSF1 activator: increases HSF-1 driven luciferase reporter signal | NIH3T3-HGL HSF-1 luciferase reporter, MG132, 8 h; 100% = twice DMSO control signal | actives 1.7% (n = 300,000) | AID 504408 | activation, % at 9 µM;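 active = mean replicate activation of at least 50% with a set share of replicates each reaching 50%; inconclusive = only one of those two conditions met; inactive = mean below 50% and too few replicates reaching it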
esBAF inh: SWI/SNF esBAF complex inhibition; actives 2% (n = 350,000); mouse ES cells, Bmi1-luciferase knock-in reporter, 24 h; 100% = twice the neutral-well signal; reporter increase, % at 12.5 µM; AID 602393; in the data active = activation above about 40%; inconclusive = no clear call, values can overlap the other calls;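 also: a rise in the Bmi1 reporter signal indicates esBAF inhibition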
esBAF Ring1 qPCR: confirmation of esBAF inhibitors: Ring1 de-repression in mouse ESCs. shares compounds with esBAF inh. mouse ESC E14, Ring1 mRNA RT-qPCR fold change. fold change at 33 µM. 550 tested, under 10 active. AID 743176;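 active = Ring1 gene expression raised more than 2-fold over untreated cells in both replicates at either tested dose; inconclusive = only one replicate above 2-fold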;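 also: Ring1 transcript normalised to actin housekeeping signal by TaqMan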
esBAF Fgf4 qPCR: represses Fgf4 in mouse ESCs, confirming esBAF inhibition; shares compounds with esBAF inh; mouse ESC E14, Fgf4 mRNA qPCR fold change; hits give low values; Fgf4 expression fold change at 33 µM; actives 4% (n = 550);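 active = Fgf4 expression under 0.8 fold of control in both repeat measurements at one or both tested doses; inconclusive = under 0.8 fold in just a single repeat measurement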;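 also: Fgf4 transcript normalised to actin in duplex TaqMan qPCR; cells exposed to compound for 24 h before lysis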
Bmi1 derepress: esBAF inhibition confirmed by Bmi1 de-repression; AID 743180; fold change at 33 µM; mouse ESE14 ES cells, Bmi1 mRNA qPCR fold; hits give high values; 550 tested, under 10 active; shares compounds with esBAF inh;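 active = Bmi1 expression fold change above 6 at either tested concentration, seen in replicate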;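 also: higher fold means more Bmi1 de-repression and stronger esBAF inhibition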
A549 cytotox: kills or reduces viability of A549 cells; cell viability change % (negative = cytotoxic), % at 25 µM, hits read low; shares compounds with esBAF inh; A549 cytotoxicity, plate reader; 550 tested, under 10 active; AID 743188; call rule not given here
HepG2 tox SP: kills or reduces viability of HepG2 cells; shares compounds with esBAF inh; AID 743189; actives 4% (n = 550); activity change, negative = inhibition, % at 25 µM; HepG2 cytotoxicity, plate reader; hits give low values; in the data active = activity change below about -50%
HEK293 tox SP: kills or reduces viability of HEK293 cells. shares compounds with esBAF inh. HEK293 cytotoxicity, plate reader. activity change, negative = inhibition, % at 25 µM, hits read low. actives 3% (n = 550). AID 743190; in the data active = activity change below about -38%, passing the limit was not always enough
A number is an active result; n = inactive; u = inconclusive; x = not tested or not shown.

SMILES	MITF TRPM1 HTS	Wnt bcat act	HSF1 inh	HSF1 activator	esBAF inh	esBAF Ring1 qPCR	esBAF Fgf4 qPCR	Bmi1 derepress	A549 cytotox	HepG2 tox SP	HEK293 tox SP
COc1ccc(-c2nc(C#N)c(NC(C)C)o2)cc1	n	n	n	n	66.5	n	n	n	n	n	n
Fc1ccc(CSc2ccc(-c3cccs3)nn2)cc1	n	n	n	n	69	n	u	n	n	n	n
C[C@@H]1CN([C@@H](C)CO)C(=O)c2ccccc2-c2ccccc2CO[C@H]1CN(C)S(=O)(=O)c1ccc(Cl)cc1	x	x	x	x	n	x	x	x	x	x	x
Clc1ccc(-c2nc(Cc3ccccc3)no2)cc1	105.7	x	n	n	69.7	n	n	n	n	n	n
Nc1c(Cl)cc(N=Nc2ccccc2)cc1Cl	n	n	x	x	58.0	n	n	n	n	-91.3	n
COC(=O)C[C@H]1CC[C@@H](N)[C@H](CO)O1	x	x	x	x	n	x	x	x	x	x	x
O=C(O)c1ccc(N/N=C/c2cccc3nccnc23)cc1	n	n	n	n	65	n	n	n	n	n	n
COc1ccc2c(c1)nc(-c1cccc(Br)c1)c(=O)n2C(c1ccccn1)c1nc2ccccc2[nH]1 (configuration not stated)	x	n	x	x	72.4	n	n	n	n	n	n
CCOc1ccc(-c2cn(-c3ccccc3OC)c(=S)[nH]2)cc1	n	n	n	n	n	x	x	x	x	x	x
COc1ccc(C=C2C(=O)c3ccccc3C2=O)cc1O	n	n	n	n	n	x	x	x	x	x	x
CN(CC(=O)Nc1ccccc1Br)C(=O)c1cc2c(s1)CCCCC2	u	43	n	n	67	n	n	n	n	n	n
O=C(Nc1ccc2c(c1)[C@H]1C[C@@H](CC(=O)N3CCc4ccccc4C3)O[C@H](CO)[C@H]1O2)C1CCOCC1	x	x	x	x	n	x	x	x	x	x	x
O=c1c(-c2nc3ccccc3s2)cccn1Cc1ccc(Cl)cc1	x	n	n	88.5	67.0	n	n	n	n	n	n
Cc1ccc(NC(=O)NC2CCCCCCC2)cc1C	n	n	x	x	60.6	n	n	n	n	n	n
N#CCc1c(C#N)c(N)nc(N2CCN(c3ccc(F)cc3)CC2)c1C#N	x	x	n	n	n	x	x	x	x	x	x
CC(=O)Nc1ccc2c(c1Br)Cc1ccccc1-2	n	46	x	x	69	n	n	n	n	n	n
COc1ccc2cc3c(N)nn(C(=O)c4ccc(F)cc4)c3nc2c1	n	n	n	n	n	x	x	x	x	x	x
C[C@H](CO)N1C[C@H](C)[C@@H](CN(C)CC2CC2)Oc2ccc(NS(=O)(=O)c3ccccc3)cc2C1=O	x	x	x	x	n	x	x	x	x	x	x
CN1CCN(C(=O)C[C@@H]2C=C[C@@H](NC(=O)Cc3ccccn3)[C@@H](CO)O2)CC1	x	x	x	x	n	x	x	x	x	x	x
O=C(Nc1ccc2c(c1)C(=O)c1ccccc1-2)c1ccccc1	n	n	x	x	94.5	n	n	n	n	n	n
COCC(=O)N1C[C@@H](C)[C@H](OC)CN(C)C(=O)c2cc(NC(=O)c3ccc(OC)cc3)ccc2OC[C@H]1C	x	x	x	x	n	x	x	x	x	x	x
COc1cccc(-c2cnc3c(c2)C(=O)N([C@@H](C)CO)C[C@H](C)[C@@H](CN(C)Cc2cccnc2)O3)c1	x	x	x	x	n	x	x	x	x	x	x
Cc1ccc(OCc2cnc(Cl)s2)c(C)c1	n	n	n	n	83.9	n	n	n	n	n	n
CC(C)NC(=O)N1[C@@H](CO)[C@@H]2c3ccccc3NC[C@@H]21	x	x	x	x	n	x	x	x	x	x	x
COc1cccc(NC(=O)CN(C)C(=O)c2sc3cc(Cl)ccc3c2Cl)c1	n	n	n	n	n	x	x	x	x	x	x
SMILES	MITF TRPM1 HTS	Wnt bcat act	HSF1 inh	HSF1 activator	esBAF inh	esBAF Ring1 qPCR	esBAF Fgf4 qPCR	Bmi1 derepress	A549 cytotox	HepG2 tox SP	HEK293 tox SP
COc1ccc(NC(=O)Nc2cccc(C)n2)cc1	n	n	n	n	66.4	n	n	n	n	n	n
Fc1cccc(-c2ncc(-c3ccccc3)o2)c1	n	42	x	x	73	n	n	n	n	n	n
COc1cccc(NC(=O)CN(C)C(=O)CNC(=O)c2sc3ccccc3c2Cl)c1	n	n	x	x	67	n	n	n	n	n	n
CCc1ccc2cc3c(cc2n1)C(=O)c1ccccc1-3	x	u	x	x	61	n	u	n	n	n	n
O=C(c1cc2ccccc2oc1=O)N(Cc1cccs1)C1CCS(=O)(=O)C1 (configuration not stated)	n	x	n	n	70.1	n	u	n	n	n	n
O=c1oc(-c2ccccc2)cc2ccccc12	x	n	x	x	77.0	n	n	n	n	n	n
C=CCn1c(O)c(C=Nc2ccccc2)sc1=S	n	n	n	n	68	n	n	n	n	n	n
CN(C)C(=O)c1cccc(-c2ccc([C@@H]3[C@@H](CO)N(C(=O)C4CC4)[C@H]3C#N)cc2)c1	x	x	x	x	n	x	x	x	x	x	x
Cc1oc(-c2ccccc2F)nc1CS(=O)(=O)CC(=O)NCCCN1CC(C)CC(C)C1 (configuration not stated)	n	n	n	n	n	x	x	x	x	x	x
Cc1ccc(OCn2c(=O)sc3ccccc32)cc1	n	n	n	n	66	n	n	n	n	n	n
O=C(C[C@H]1CC[C@H]2[C@@H](COC[C@@H](O)CN2Cc2ccc3c(c2)OCO3)O1)Nc1ccc(-c2ccccc2)cc1	x	x	x	x	n	x	x	x	x	x	x
COc1cccc(NC(=O)c2sc3nc4n(c(=O)c3c2C)CCC4)c1	n	n	n	n	57.3	n	n	n	n	n	n
Cc1noc(C)c1S(=O)(=O)Nc1ccc2c(c1)C(=O)N([C@H](C)CO)C[C@@H](C)[C@@H](CN(C)C(=O)c1ccccc1)OCCCC[C@@H](C)O2	x	x	x	x	n	x	x	x	x	x	x
C[C@H](O)C#Cc1ccc([C@H]2[C@H]3CN(C(=O)c4ccncc4)CCCCN3[C@H]2CO)cc1	x	x	x	x	n	x	x	x	x	x	x
COc1ccc(CCn2nnc3ccccc3c2=O)cc1OC	x	n	x	x	61.3	n	n	n	n	n	n
CN(Cc1cccnc1)C(=O)c1cc(COc2ccc3c(c2)CCCC3)on1	n	n	n	n	85.7	n	n	n	n	n	n
COc1cc(Cl)ccc1OCc1cc(C(=O)N2CCN(C)C(=O)[C@@H]2C)no1	x	43	x	x	96	n	0.5	n	n	n	n
Cc1cccc(-c2noc(CCC(=O)N3CCN(c4cc(C)ccc4C)CC3)n2)c1	n	n	x	x	63	n	n	n	n	n	n
C[C@@H]1CN([C@H](C)CO)C(=O)c2cc(NC(=O)CCCN(C)C)ccc2O[C@H]1CN(C)C(=O)Nc1ccc(F)cc1	x	x	x	x	n	x	x	x	x	x	x
Cc1noc(C)c1NC(=O)N(C)C[C@H]1Oc2c(NS(=O)(=O)c3cccs3)cccc2C(=O)N([C@@H](C)CO)C[C@H]1C	x	x	x	x	n	x	x	x	x	x	x
